Source: PubChem BioAssay AID588689 (Southern Research Specialized Biocontainment Screening …, 2011)
The whole screen tested about 340,000 compounds, of which about 1,000 (0.29%) were called active. Cut-off read from the data, not from the text of the source: inconclusive = inhibition above about 29% without an active follow-up result; inactive = below that. The list is a sample of the results. Entries with a potency or affinity are not part of this list.

Molecular target: Genome polyprotein (Dengue virus type 2 (strain 16681-PDK53)) (UniProt P29991)
Assay: flavivirus cap methylation enzyme inhibition – biochemical, confirmation dose response, primary screen (AID 588689)
Conditions: Dengue-2 NS5 methyltransferase capping enzyme assay, at 25 µM, stronger effect = higher value
[1] = measured here: pilot screen replicate inhibition

Structure (SMILES)	inhibition	inhibition [1]
N#C/C(=C\C=C\c1ccccc1[N+](=O)[O-])c1nc(-c2ccc3c(c2)OCO3)cs1	-0.69% (inactive)	–
COc1ccc(-c2cc(C(F)(F)F)n3nc(C(=O)NCc4ccco4)cc3n2)cc1	-2.82% (inactive)	–
CCc1ccc(N2C(=O)c3sc4nnc(C)c(=O)n4c3C2=O)cc1	-0.68% (inactive)	5.46%
Cc1ccc(N2C(=O)c3sc4nnc(C)c(=O)n4c3C2=O)cc1	0% (inactive)	–
Cc1ccc(S(=O)(=O)N2CCCCC2)cc1NC(=O)c1ccco1	-2.75% (inactive)	–
Cc1ccc(C)c(OCc2cc(C(=O)NC(C)c3cnn(C)c3)no2)c1 (stereo not drawn)	-5% (inactive)	–
CCOC(=O)N1CCC(Nc2c(-c3ccc(C)c(C)c3)c(=O)c2=O)CC1	-8.18% (inactive)	–
COc1ccc(S(=O)(=O)Nc2cccc3c2O[C@H](CN(C)C(=O)Nc2ccc(C(F)(F)F)cc2)[C@@H](C)CN([C@H](C)CO)C3=O)cc1	-2.11% (inactive)	–
O=C(CCCN1C(=O)/C(=C\c2cccs2)SC1=S)Nc1ccc(O)cc1C(=O)O	-9.83% (inactive)	–
O=C(CN1C(=O)S/C(=C\c2cccs2)C1=O)Nc1ccc(O)cc1C(=O)O	14.3% (inactive)	–
O=C(CN1C(=O)S/C(=C\c2cccs2)C1=O)Nc1ccc(C(=O)O)c(O)c1	15% (inactive)	–
Cc1ccc(/C=C2\SC(=S)N(CCC(=O)NNC(=O)c3ccc(O)cc3)C2=O)cc1	-0.88% (inactive)	–
O=C(CCCN1C(=O)/C(=C\c2ccccc2)SC1=S)Nc1ccc(O)cc1C(=O)O	20.6% (inactive)	–
O=C(CN1C(=O)/C(=C/c2ccco2)SC1=S)Nc1ccc(C(=O)O)c(O)c1	36.5% (inactive)	–
O=C(CCN1C(=O)/C(=C/c2ccco2)SC1=S)Nc1ccc(C(=O)O)c(O)c1	48.7% (inactive)	–
O=C(CN1C(=O)S/C(=C\c2cccs2)C1=O)Nc1ccc(O)c(C(=O)O)c1	8.14% (inactive)	–
CC(C)(CNC(=O)c1ccccc1F)CNC(=O)c1ccccc1F	3.07% (inactive)	–
CC(C)OC(=O)N(C)C[C@H]1OCc2cnnn2CCCC(=O)N([C@H](C)CO)C[C@H]1C	-3.41% (inactive)	–
COc1ccc(C2=NS(=O)(=O)N(C)C(C(=O)NC3CCCCC3)=C2)cc1OC	-5.5% (inactive)	–
O=S(=O)(CCc1nc2ccccc2o1)c1ccc2ccccc2c1	-2.77% (inactive)	–
CC(Sc1nnc(COc2ccc(Cl)cc2)n1Cc1ccccc1)C(=O)O (stereo not drawn)	0.73% (inactive)	–
CCN(CC)C(=O)C1=C(C)N(CCC2=CCCCC2)C(=O)C(CC(=O)NCC2CCCCC2)C1 (stereo not drawn)	-0.57% (inactive)	–

Structure (SMILES)	inhibition	inhibition [1]
O=[N+]([O-])c1cc(C(F)(F)F)cc([N+](=O)[O-])c1NN=C1CCCCC1	-139% (inactive)	–
CC1(C)CC(=O)C=C(NCc2ccc(C(=O)O)cc2)C1	-7.73% (inactive)	–
COc1ccc(CN2C(=O)C(C)Nc3ncnc(N4CCOCC4)c32)cc1 (stereo not drawn)	-5.79% (inactive)	–
COc1ccc(S(=O)(=O)N(CCCN2CCOCC2)Cc2cccc3ccccc23)cc1	1.67% (inactive)	–
CCN(CC)c1ccc(C(=C2C=CC(=[N+](CC)CC)C=C2)c2ccc(S(=O)(=O)O)cc2S(=O)(=O)[O-])cc1	1.48% (inactive)	–
CCN(CC)c1ccc(C(=C2C=CC(=[N+](CC)CC)C=C2)c2ccc(N(CC)CC)cc2)cc1	17% (inactive)	–
Cc1ccc2[nH]cc(CCNC(=O)c3ccc4c(c3)OCO4)c2c1	1.31% (inactive)	-1.82%
O=S(=O)(NCc1nnc2ccccn12)c1ccc(F)cc1	-3.63% (inactive)	–
Cc1sc(N2C(=O)C3C4C=CC(C4)C3C2=O)c(C#N)c1C (stereo not drawn)	-2.18% (inactive)	–
CC(C)[C@H](NC(=O)c1c(F)cccc1F)C(=O)OCC(=O)NNC(=O)c1ccccc1	-2.88% (inactive)	–
CN(C)c1ccc(Cc2ccc(N(C)C)cc2)cc1	4.45% (inactive)	–
CN(C)c1ccc2c(O)cc(=O)n(C)c2c1	23.3% (inactive)	–
COc1cc(NC(=O)c2cccs2)c(OC)cc1NC(=O)c1cccs1	-7.78% (inactive)	–
CCC(C)N(C(=O)CSc1nc(C)nc2ccccc12)C1CCS(=O)(=O)C1 (stereo not drawn)	-9.59% (inactive)	–
O=C(c1ccccc1)N1CCN(c2ccc(N3CCOCC3)nn2)CC1	0.74% (inactive)	–
C[C@H](CO)N1C[C@H](C)[C@H](CN(C)C(=O)Nc2ccccc2)OCc2cnnn2CCCC1=O	1.65% (inactive)	–
O=C1C=C(Nc2ccccc2O)c2ccccc2C1=O	19% (inactive)	–
O=C1C=C(Nc2cccnc2)c2ccccc2C1=O	33.2% (inactive)	–
CSc1nnc(C)c(=O)n1COC(=O)COc1ccc2ccccc2c1	3.64% (inactive)	–
COc1ccc(-c2c(C#Cc3ccc(N(C)C)cc3)c3ccccc3n2C)cc1	6.35% (inactive)	–
Cc1cc(-c2ccc([N+](=O)[O-])cc2)nc2ccccc12	0% (inactive)	–
Cc1nc2c(-c3ccccc3)c(C)nn2c(N)c1-c1ccccc1	-5.49% (inactive)	–

Structure (SMILES)	inhibition	inhibition [1]
C[C@@]12C(=O)Nc3cc(F)c(F)cc3C(=O)N1[C@H]1c3cc(Cl)ccc3OC[C@@H]1[C@@H]2c1ccccc1	2.81% (inactive)	–
Cc1cc(C)c2[nH]c(=O)c(C(c3nnnn3Cc3ccc4c(c3)OCO4)N3CCCCC3)cc2c1 (stereo not drawn)	9.03% (inactive)	–
Cc1cc(C)c(NC(=O)CN2C(=O)NC3(CCCCC3)C2=O)c(C)c1	-3.21% (inactive)	–
Cc1cccc(NC(=O)CN(C)S(=O)(=O)c2ccc(-c3ccc(=O)[nH]n3)s2)c1C	-3.18% (inactive)	–
CC(=O)CC(=O)NC1CCc2ccccc21 (stereo not drawn)	-2.7% (inactive)	–
CCOc1ccc(C(=O)c2ccccc2C(=O)O)cc1OCC	-7.73% (inactive)	–
CC1=CC(=O)C(C(C)C)=C/C1=N/OS(=O)(=O)c1ccccc1	-4.66% (inactive)	–
CC1(C)SC(=S)N(/N=C/c2ccccc2)C1N(O)C(=O)Nc1ccc([N+](=O)[O-])cc1 (stereo not drawn)	-1.56% (inactive)	–
COc1ccccc1N(C(C)=O)c1nc(C)cc(C)c1C#N	-9.48% (inactive)	–
CC(=O)N(C1=C(N2CCOCC2)C(=O)c2ccccc2C1=O)c1ccc(C(=O)O)cc1	24.1% (inactive)	–
CC(=O)N(C1=C(N)C(=O)c2ccccc2C1=O)c1ccccc1	-4.08% (inactive)	–
CC(=O)N(c1ccccc1)C1CCCC1	-5.78% (inactive)	–
CC(=O)N(C1=C(O)c2ccccc2C(=O)C1=O)C1CCCCC1	4.86% (inactive)	–
COc1ccccc1N(/N=C1\Sc2ccccc2C1=O)C(C)=O	0.77% (inactive)	–
CC(C)CCCN1C(Nc2ccccc2)=NC[C@@H]1C	-8.02% (inactive)	–
O=C(COC(=O)/C=C/c1ccc(C(F)(F)F)cc1)NCc1ccco1	1.3% (inactive)	–
COc1ccccc1NC(=O)CN1C(=O)COc2ccc(S(=O)(=O)N3CCCCCC3)cc21	-3.55% (inactive)	–
COc1cccc(C(=O)Nn2c(-c3cccs3)nc3ccccc3c2=O)c1OC	-3.56% (inactive)	–
O=C(NCc1ccccn1)c1ccc(Cn2cc(C(F)(F)F)ccc2=O)cc1	-5.74% (inactive)	–
Cn1c(=O)c2c(ncn2CC(=O)N2CCc3ccccc3C2)n(C)c1=O	-0.55% (inactive)	–
CCc1ccc([C@@H]2CC=C(C(=O)O)[C@H](c3ccccc3)N2S(=O)(=O)c2ccc(C)cc2)cc1	15.1% (inactive)	–
CCCC[C@@H]1C=C(C(=O)O)[C@H](c2ccc(Cl)cc2)N1S(=O)(=O)c1ccc(C)cc1	9.27% (inactive)	1.23%

Structure (SMILES)	inhibition	inhibition [1]
CCCCC[C@@H]1C=C(C(=O)O)[C@H](c2ccc(C)cc2)N1S(=O)(=O)c1ccc(C)cc1	10.4% (inactive)	–
CCc1ccc([C@@H]2CC=C(C(=O)O)[C@H](c3ccc(F)cc3)N2S(=O)(=O)c2ccc(C)cc2)cc1	15.9% (inactive)	–
Cc1ccc(S(=O)(=O)N2[C@@H](c3ccccc3)C(C(=O)O)=CC[C@H]2c2ccc(Cl)cc2)cc1	13.2% (inactive)	–
Cc1ccc([C@H]2C(C(=O)O)=CC[C@@H](c3ccc(Cl)cc3)N2S(=O)(=O)c2ccc(C)cc2)cc1	23.2% (inactive)	7.95%
Cn1ncc([N+](=O)[O-])c1C(=O)Nc1cccc2ccccc12	-4.99% (inactive)	–
CC(C)CN(C(=O)COC(=O)CCCc1c[nH]c2ccccc12)c1c(N)n(Cc2ccccc2)c(=O)[nH]c1=O	1.62% (inactive)	–
Clc1ccc(OCCn2cnc(Cl)c2Cl)cc1	2.87% (inactive)	–
Cc1cccn2cc(CCNC(=O)c3ccc(Br)o3)nc12	3.48% (inactive)	–
O=C1COCCOCCOCCOCC(=O)NCCN1	-2.15% (inactive)	–
CCOC(=O)C1=CN(Cc2ccco2)S(=O)(=O)N(C)C1c1ccc(C(F)(F)F)cc1 (stereo not drawn)	-11.6% (inactive)	-0.605%
O=C(CSc1nnc(Cc2ccccc2)o1)NCCN1C(=O)CSC1=O	-7.38% (inactive)	–
CCCCc1ccc(/C=C(\C#N)C(N)=S)s1	0% (inactive)	–
CCc1ccc(/C=C(/C#N)C(N)=S)s1	0% (inactive)	–
Cc1ccc(N2C(=O)CC(Nc3ccc(Cl)c(S(=O)(=O)N(C)C)c3)C2=O)c(C)c1 (stereo not drawn)	-11.6% (inactive)	–
Cc1ccc(S(=O)(=O)NCCOCCNS(=O)(=O)c2ccc(C)cc2)cc1	-4.78% (inactive)	–
CC(C)C(C(=O)O)N1C(=O)/C(=C/C=C/c2ccco2)SC1=S (stereo not drawn)	42.9% (inactive)	–
CC(/C=C1\SC(=S)N(CCC(=O)Nc2ccc(O)cc2)C1=O)=C\c1ccccc1	1.3% (inactive)	–
CC(/C=C1\SC(=S)N(CC(=O)N2CCN(c3ccccc3)CC2)C1=O)=C\c1ccccc1	-0.73% (inactive)	–
CC(/C=C1\SC(=S)N(CC(=O)O)C1=O)=C\c1ccccc1	26% (inactive)	–
CC(C)C(C(=O)O)N1C(=O)/C(=C/c2cccn2C)SC1=S (stereo not drawn)	-19.5% (inactive)	–
CC(/C=C1\SC(=S)N(NC(=O)c2ccncc2)C1=O)=C\c1ccccc1	21.6% (inactive)	–
CCC(C(=O)O)N1C(=O)/C(=C/c2cccn2C)SC1=S (stereo not drawn)	-25.5% (inactive)	–
